The structures appear in SMILES notation.

For the test, the system named is Fibrinogen (Alexa647-labelled). Description: fibrinogen binders on compound microarrays, profiling panel, artefact control for SMM control-protein annotation, biochemical, small-molecule microarray, 635/667 nm fluorescence (AID 1131).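 Also: z-score merges 667 nm fluorescence with per-spot signal-to-noise over triplicate slides.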 The conditions noted are these: fibrinogen-A647 binding fluorescence, higher = more signal.
In turn, `C=CCOC(=O)[C@H]1[C@@H]2C(=O)O[C@@H](c3ccccc3)[C@@H](c3ccccc3)N2[C@@H](c2ccc(OCCOC(=O)[C@H]3C[C@H]4C(=O)N[C@@H](CC(C)C)C(=O)N4[C@H]3c3ccc(O)cc3)cc2)[C@]12C(=O)Nc1ccccc12` returned a composite z-score of 0.8.

As for `CCOC(=O)C1=C[C@@H](C(C)(C)C)N(S(=O)(=O)c2ccc(C)cc2)[C@H]1c1ccc(C#N)cc1`, the composite z-score was 0.996.

Take `C=CCOC(=O)[C@@H]1[C@H]2C(=O)O[C@H](c3ccccc3)[C@H](c3ccccc3)N2[C@H](c2ccc(OCCOC(=O)[C@H]3C[C@H]4C(=O)N[C@@H](CCCCN(C)C)C(=O)N4[C@H]3c3ccc(O)cc3)cc2)[C@@]12C(=O)Nc1ccc(I)cc12`: the composite z-score was 0.541.

As to `COC(=O)[C@H](Cc1ccc(O)cc1)N[C@@H](/C=C/C1CC1)[C@H](O)Cc1ccccc1`, the composite z-score was -0.785.

In turn, `O=C(NCC(O)CO)C1N=C(c2ccc(OCCCO)cc2)N(c2ccccc2)O1` (stereo not drawn) yielded a composite z-score of 0.0565.

As to `CCCc1cc2c(n1CCc1ccc(Cl)cc1)C(C)C1CN(C(=O)c3ccccc3)C(C)(C(=O)OC)C21` (stereo not drawn), the composite z-score turned out to be 1.02.

Take `CC(C)(C)OC(=O)CC[C@]1(C(=O)NCC(O)CO)N=C(c2ccc(OCCCO)cc2)O[C@H]1c1ccccc1N=[N+]=[N-]` (stereo partly drawn): the composite z-score was 0.953.

As to `COc1ccc([Si](C)(C)[C@H]2[C@H](CC(=O)N3CCC[C@H]3CO)O[C@@]3(C(=O)N(Cc4ccc(N5CCCCC5=O)cc4)c4ccccc43)[C@@H]2C)cc1`, the composite z-score was found to be 0.655.

Turning to `CN1C(=O)[C@@H]2[C@@H](CC(COc3ccccc3)=C3[C@@H](CCc4ccccc4)OB(O)C[C@@H]32)C1=O`, the composite z-score is 0.48.

In the case of `CC(C)(C)N1CC=CC23O[C@@H]4C=CCCOC(=O)C4[C@H]2C(=O)N(CCCCCCO)[C@@H]3C1=O` (stereo partly drawn), the composite z-score is -0.959.

`O=C1C=C(c2ccccc2)C(=O)C2=C1CC([C@H]1Oc3ccccc3S(=O)(=O)N3CCC[C@@H]13)=CC2`: the composite z-score is -0.472.

`O=C(NCc1ccc(F)cc1)[C@H]1C[C@H]2C(=O)N3CCC[C@H]3C(=O)N2[C@H]1c1ccc(O)cc1` had a composite z-score of 0.137.

`CC(=O)c1ccc(C(O)C2C=CC3C(=O)N(c4ccccc4)C(=O)C3N2Nc2ccc(C(C)C)cc2)cc1` (stereo not drawn) yielded a composite z-score of 0.939.

Turning to `CCCCC(O)C1C=CC2C(=O)N(c3ccccc3)C(=O)C2N1Nc1ccc([N+](=O)[O-])cc1` (stereo not drawn), the composite z-score worked out at 0.992.

`O=C1[C@@H]2[C@@H](CC(COc3ccccc3)=C([C@H](O)CCc3ccccc3)[C@@H]2CO)C(=O)N1Cc1ccccc1` registered a composite z-score of 0.724.

For `COC(=O)[C@@]1(Cc2ccc(F)cc2)[C@H]2c3cc(C(=O)N(C)C)n(C)c3C[C@H]2CN1C(=O)c1ccccc1`, the composite z-score was -0.0862.

Molecule `C[N+](C)(C)CCCC[C@@H]1NC(=O)[C@H]2C[C@@H](C(=O)NCCCCCNC(=O)CS)[C@@H](c3cccc(OCCO)c3)N2C1=O` came in with a composite z-score of 0.821.

Turning to `COC(=O)C[C@H]1O[C@@]2(C[C@@H]1[Si](C)(C)C)C(=O)N(C)c1ccccc12`, the composite z-score came out at 0.78.

The molecule `C=CCOC(=O)[C@H]1[C@@H]2C(=O)O[C@@H](c3ccccc3)[C@@H](c3ccccc3)N2[C@@H](c2ccc(OCCOC(=O)[C@@H]3C[C@@H]4C(=O)N[C@@H](CCCC[N+](C)(C)C)C(=O)N4[C@@H]3c3ccc(O)cc3)cc2)[C@]12C(=O)Nc1ccc(I)cc12` registered a composite z-score of 0.4.

`C=CC[C@@]1(C(=O)OC)N=C(c2ccc(OCCCO)cc2)O[C@@H]1c1ccccc1N=[N+]=[N-]` yielded a composite z-score of 0.159.

`C=CC[C@@]1(C(=O)N(C)C)N=C(c2ccc(OCCCO)cc2)O[C@@H]1c1ccccc1CN=[N+]=[N-]` returned a composite z-score of 0.985.

In turn, `CCCCCC1=C2CNC(CC(C)C)(C(=O)OC)C=C2C(C)C1=O` (stereo not drawn) returned a composite z-score of 0.955.

The molecule `COc1ccc(C(O)C2C=CC3C(=O)NC(=O)C3N2Nc2ccc(Cl)cc2Cl)c2ccccc12` (stereo not drawn) returned a composite z-score of 0.925.

`CCOC(=O)C[C@H]1[C@H](OC(=O)Cc2ccc3c(c2)OCO3)[C@@H](NC(=O)c2ccc3ccccc3n2)c2cc(OCCCO)ccc2N1C(=O)Cc1ccc(OC)cc1` displayed a composite z-score of 0.557.

Molecule `CCCCC(O)C1C=CC2C(=O)N(c3ccccc3)C(=O)C2N1Nc1ccccc1` (stereo not drawn) displayed a composite z-score of 0.543.

In the case of `COc1ccc([Si](C)(C)[C@@H]2[C@@H](CC(=O)N3CCC[C@H]3CO)O[C@]3(C(=O)N(Cc4ccc(N5CCOC5=O)cc4)c4ccccc43)[C@H]2C)cc1`, the composite z-score stood at 0.867.

Turning to `CC(C)NC(=O)[C@@]1(c2ccc([N+](=O)[O-])cc2)CC(=O)N(CC23CC4CC(CC(C4)C2)C3)[C@@H]1c1ccc(CO)cc1`, the composite z-score came to 0.948.

For the molecule `C=C(CCCC)/C(=C/C[C@H](OC(C)=O)c1cccc(OCCO)c1)c1cnc2ccccc2c1`, the composite z-score was -0.785.

For the origin of these results see PubChem BioAssay.
